# Test results as given in ChEMBL document CHEMBL1157539, “Thousands of chemical starting points for antimalarial lead identification” (Nature, 2010).
# What was measured:
# Format in all cases: functional
# Plasmodium falciparum [1] = test: GSK_TCMDC: Inhibition of Plasmodium falciparum 3D7 in whole red blood cells, using parasite LDH activity as an index of growth. Test compounds present at 2uM
# Plasmodium falciparum [2] = test: GSK_TCMDC: Inhibition of Plasmodium falciparum Dd2 in whole red blood cells, using parasite LDH activity as an index of growth. Test compounds present at 2uM
# HepG2 = test: GSK_TCMDC: Percent inhibition of human HepG2 cell line. Test compounds present at 10uM.
SMILES,Inhibition (Plasmodium falciparum [1]),Inhibition (Plasmodium falciparum [2]),Inhibition (HepG2)
CCc1cn2c3c(cc(C(=O)N[C@@H](Cc4cccc(Cl)c4)[C@H](O)CNC4CCCCC4)cc13)N(C)S(=O)(=O)CC2.O=CO,97%,98%,12%
CC(C)(C)c1ccc(CN2CCC(NC(=O)c3cc(-c4cccc(C(F)(F)F)c4)cs3)C2)cc1.O=C(O)C(F)(F)F (configuration not stated),98%,85%,24%
CCN(CC)CCN(Cc1ccc(-c2ccc(C(F)(F)F)cc2)cc1)C(=O)Cn1c(CCc2ccc(F)c(C#N)c2)nc(=O)c2ccccc21.O=C(O)C(O)C(O)C(=O)O,98%,55%,18%
Fc1ccccc1C=NN=c1cc[nH]c2ccc(C(F)(F)F)cc12,100%,61%,5%
COC(=O)Nc1nc2cc3c(cc2s1)OCCO3,99%,0%,0%
Cc1cccc2nc(-c3ccc(-c4ccc(CN5CCC(CCN6CCCCC6)CC5)cc4)cc3)[nH]c12.O=C(O)C(F)(F)F,100%,100%,99%
CN(C)CCN(C)Cc1cccc(-c2ccc3c(Nc4cc(O)c(Cl)cc4F)ccnc3c2)c1,100%,70%,14%
CCCCCCN(CCCCCC)CC(O)c1cc(-c2ccc(Cl)cc2)nc2c(C)cc(C)cc12 (configuration not stated),98%,98%,27%
CC(C)Sc1nc2c(c(=O)n1Cc1ccco1)C1(CCCC1)Cc1ccccc1-2,98%,10%,8%
COc1cccc(C(=O)Nc2ccc(-c3nc4ccccc4[nH]3)cc2)c1,95%,19%,28%
O=C(Nc1cccc(-c2nn3ccccc3c2-c2ccnc(Nc3cccc(N4CCCC4=O)c3)n2)c1)c1cc(F)ccc1F,99%,51%,59%
COc1ccccc1N1CCN(CCCCNC(=O)c2ccc(NC(=O)c3ccc4ccccc4c3)cc2)CC1,97%,18%,16%
CC(C)(NCc1ccc(OC(F)(F)F)cc1)c1nc(-c2ccc(Cl)c(O)c2)c(-c2ccncc2)[nH]1.Cl,94%,32%,65%
CNCCNCc1cccc(-c2cccc(-c3nc4cc(F)ccc4[nH]3)c2)c1.O=C(O)C(F)(F)F,98%,15%,20%
Br.C=CCc1cccc(OC)c1OCCCON1C(=N)N=C(N)NC1(C)C,94%,95%,58%
Cc1cc(-c2cccc3c(NC(=O)N4CCc5cc6nccc(N7CCN8CCC[C@H]8C7)c6cc54)cccc23)cc(C)n1.Cl,100%,100%,12%
COc1ccc(-c2nc(-c3ccc([N+](=O)[O-])cc3)no2)cc1OC,96%,0%,14%
Cc1ccc(CNC(=O)[C@H](CCCN)Nc2cc(C)nc(NCC3CCCCC3)n2)cc1.O=C(O)C(F)(F)F,90%,0%,1%
O=C(CCn1c2ccccc2c2ccccc21)NN=Cc1ccco1,96%,0%,6%
Br.CCCCCCCCn1ccc(=N)cc1,91%,84%,49%

SMILES,Inhibition (Plasmodium falciparum [1]),Inhibition (Plasmodium falciparum [2]),Inhibition (HepG2)
COc1ccc2nccc([C@@H](O)CN3CCC(NCCOc4ccccc4C#N)CC3)c2c1.O=C(O)C(=O)O,100%,99%,10%
CC(C)[C@@H](C(=O)NCc1cccc(C(F)(F)F)c1)N1C(=O)CCC1C(=O)Nc1ccc([N+](=O)[O-])cc1 (some centres not stated),94%,2%,0%
COc1cccc(C2CCN(CCN3CCC(NC(=O)c4ccc(-c5ccc(C#N)cc5)cc4)CC3)CC2)c1,98%,47%,28%
COc1ccc(NC(=O)/C=C/c2ccc(Cl)c(Cl)c2)cc1N1CCN(C)CC1,90%,20%,23%
Cc1cccc2nc(-c3cccc(-c4cccc(NC(=O)c5c[nH]cn5)c4)c3)[nH]c12,100%,91%,2%
Cc1cc(C2CCN(CCCCNC(=O)c3ccc(-c4ccc(C(F)(F)F)cc4)cc3)CC2)c(C)cc1OCCO,99%,3%,31%
CC(C)(C)CNc1noc(-c2sccc2Br)n1,82%,71%,4%
COc1cccc(C(O)CNc2ccnc(Nc3ccc(Cl)cc3)n2)c1 (configuration not stated),99%,46%,31%
COC(=O)c1ccccc1N1CCN(CCCCNC(=O)c2ccc(NC(=O)c3cc(Cl)cc(Cl)c3)cc2)CC1,100%,42%,20%
NC(=O)COc1c(C2CCN(CCN3CCC(CNC(=O)c4ccc(-c5ccc(C(F)(F)F)cc5)cc4)CC3)CC2)ccc2c1CCCC2,87%,68%,32%
CCNc1cc(C)nc(Nc2ccc(NC(=O)c3cccs3)cc2)n1,100%,50%,21%
COc1ccc2nc3cc(Cl)ccc3c(NCCCCCCNc3c4ccc(Cl)cc4nc4ccc(OC)cc34)c2c1.Cl.Cl.Cl.Cl,96%,79%,20%
Cc1ccc(NC(=O)c2nc(N3CCN(c4ccncc4)CC3)ccc2Cl)cc1F.O=C(O)C(F)(F)F,100%,57%,51%
CC1CN(c2cc(=O)n(Cc3cccc(NC(=O)Nc4ccc(-c5ccccc5)cc4)c3)cn2)CC(C)N1.O=C(O)C(F)(F)F (configuration not stated),100%,63%,2%
CN1CCN(CCCN(Cc2ccc(-c3ccc(CNCc4ccc5c(c4)OCO5)cc3)cc2)C(=O)Nc2ccccc2)CC1.O=C(O)C(F)(F)F,94%,77%,36%
COc1cc(Nc2nccc(-c3c(-c4cccc(NC(=O)c5c(F)cccc5F)c4)nn4ncccc34)n2)cc(OC)c1OC,98%,97%,96%
CCOC(=O)c1ccc(NC(=O)N(Cc2ccc(-c3ccc(CN4CCNCC4)cc3)cc2)C2CCN(Cc3ccccc3)CC2)cc1.O=C(O)C(F)(F)F,100%,93%,14%
Cc1cc(N2CCCC2)nc(Nc2ccc(NC(=O)Cc3ccccc3)cc2)n1,100%,72%,71%
Cc1cc(C(=O)OCC(N)=O)c(C)n1-c1ccc(F)cc1,97%,96%,0%
CCC(C)NCC(O)(c1ccc(Cl)cc1)c1ccc(Cl)cc1 (configuration not stated),95%,76%,5%

SMILES,Inhibition (Plasmodium falciparum [1]),Inhibition (Plasmodium falciparum [2]),Inhibition (HepG2)
CCn1c(C)cc(C=C2SC(=Nc3ccccc3)NC2=O)c1C,90%,87%,27%
CCOc1cc(C(=O)NC2CC(C)(C)NC(C)(C)C2)ccc1-c1nc2cc(Cl)ccc2[nH]1,100%,64%,46%
Oc1cc(Nc2ccnc3cc(-c4cccc(CN5CCCCC5)c4)ccc23)c(F)cc1Cl,100%,100%,21%
Nc1nccc2ccc(-c3ccnc(NCc4cccnc4)n3)cc12,100%,95%,11%
CC(C)N1CCN(c2ccc(OCCCCN3CCN(c4cccc(Cl)c4Cl)CC3)cc2Cl)CC1.Cl,89%,34%,63%
COc1ccc2ncc(F)c(NC(=O)C3CCC(NCc4cc5cc(F)cc(F)c5[nH]4)CC3)c2n1.Cl (configuration not stated),95%,15%,18%
CCOC(=O)c1cn(CC)c2cc(N(C)CCc3ccc(OC)c(OC)c3)c(F)cc2c1=O.Cl,92%,96%,9%
Cc1nc(C)c(CC(=O)Nc2cccc(-c3cccc(-c4nc5cc(C(F)(F)F)ccc5[nH]4)c3)c2)s1,95%,30%,49%
Cl.Clc1cnc2ccc3c(c2c1CCN1CCC(NCc2cc4c(cn2)OCCO4)CC1)OCCO3,92%,18%,3%
CCCC(C)c1cnc2nc(N)nc(N)c2c1C (configuration not stated),95%,1%,67%
CC(C)(Oc1ccc(Cl)cc1)C(=O)NCCC1CCN(CCCCCNC(=O)/C=C/c2ccc(Cl)c(Cl)c2)CC1,87%,37%,73%
O=C(O)C(F)(F)F.O=[N+]([O-])c1cccc(CNC2CCN(Cc3ccc(C(F)(F)F)cc3)CC2)c1,99%,28%,0%
O=S(=O)(c1ccc(Cl)cc1Cl)N1CCCCC(c2ccc(C(F)(F)F)cc2)=N1,100%,99%,10%
O=C(NC1CCCCC1)N(Cc1cccc(-c2ccc(CNCCc3ccccc3)cc2)c1)C1CCN(Cc2ccccc2)CC1.O=C(O)C(F)(F)F,93%,93%,61%
COc1cc(-c2nc(-c3ccc(C(=O)c4ccc(F)cc4)cc3)c(-c3ccccc3)[nH]2)cc(OC)c1O,100%,100%,0%
COc1ccc(CSC2CCCCC23NC(=S)NC3=S)cc1 (configuration not stated),97%,0%,0%
Cc1n[nH]c2ccc(-c3cc(OC[C@@H](N)Cc4ccccc4)cnc3-c3cc4ccccc4s3)cc12.O=C(O)C(F)(F)F,99%,68%,41%
CN(C)CCCN1CCN(C(=O)c2cccc(-c3noc(C(F)(F)F)n3)c2)CC1,92%,60%,0%
COc1ccc(N2CCN(c3nc(Nc4ccc(NC(C)=O)cc4)nc(N4CCCC4)n3)CC2)cc1,91%,38%,0%
